The record followed here is ChEMBL document CHEMBL4513216, “Probing the Open Global Health Chemical Diversity Library for Multistage-Active Starting Points for Next-Generation Antimalarials” (ACS Infect Dis, 2020).

In all, about 69,000 compounds went through this assay and about 8,600 (12%) showed an effect of 50% or more. This excerpt belongs to a sample that is enriched for strong results.

The test relates to Plasmodium berghei. Description: Screen against P. berghei liver stage (PbLuc), transformed with Luciferase, at 10uM. The note with it: tested at 10 uM. It is filed as functional, HepG2.
In the case of `Cc1nnc(N2CC[C@H]3C[C@H](C(=O)N(C)C)O[C@@H]3C2)s1`, the INHIBITION is reported as 88.2%.

As for `Cc1ccc(-c2nn(-c3cccc(F)c3)cc2CN(CCO)CCO)o1`, the INHIBITION was determined as 27.4%. Regarding `N#Cc1nc(COc2ccc3c(c2)OCO3)oc1NC1CC1`, the INHIBITION worked out at 47.1%. The result for `COCCCN1CCC(N(Cc2noc(C)n2)C(C)=O)C1` (stereo not drawn) reads 16.9%; that for `NCC1CCN(c2cnn(CCCn3cccn3)c(=O)c2)CC1`, 61%. In the case of `Cc1n[nH]c2c1C(c1ccc(F)cc1)SCC(=O)N2` (stereo not drawn) it was 23.5%; in that of `COCCC1(C(=O)O)CCCN(Cc2ccccc2OCCO)C1` (stereo not drawn), 3.48%. In the case of `Nc1nccnc1C(=O)NC1CCCN(Cc2c(F)cccc2F)C1` (stereo not drawn) it was 21.8%.

Take `CN1CCN(C(=O)c2[nH]nnc2Nc2ccccc2F)CC1`: the INHIBITION turned out to be 5.18%. Take `COc1c(CNCc2ccnc(N(C)C)c2)c(C(C)C)nn1C`: the INHIBITION was 9.47%. In the case of `CCOc1ccc2[nH]c(=O)c(CN(C)CCc3cn[nH]c3)cc2c1` it was 54.4%; in that of `CCc1nnc(CN(CC)C(=O)C2CCC(=O)N(C3CCCC3)C2)o1` (stereo not drawn), 15.3%; in that of `Cc1cnn(C2CN(CC(O)c3ccccc3)C2)c1` (stereo not drawn), 29%.

With `Cn1ccc(C(=O)NCCOc2ccc(C(C)(C)C)cc2)cc1=O`, the INHIBITION turned out to be 20.3%. As for `CSc1nccc(NCc2cc3n(n2)CCCN(C(=O)C2CCC2)C3)n1`, the INHIBITION was 15.9%. The result for `Nc1cc(C(=O)N2CCC3(CC2)Nc2ccccc2NC3=O)ccn1` reads -31.5%; that for `Cc1cnn(CCNCC(O)COc2cc(Cl)ccc2Cl)c1` (stereo not drawn), 50.3%; that for `N#CCCCN1CCCC1Cc1ccccc1` (stereo not drawn), 53.6%.

For the compound `CN(C)CCN1CCCC12CCCN(Cc1ccoc1)C2` (stereo not drawn), the INHIBITION came out at 21.6%.

With `Cn1nc(CNc2ncccn2)c2c1CN(c1cnccn1)CC2`, the INHIBITION is 32.1%. Consider `COc1ccccc1OC1CCN(Cc2cccnc2)CC1`, for which the INHIBITION amounted to 5.91%. In the case of `CNC(=O)c1cnc(C=Cc2cc(OC)c(O)c(OC)c2)s1` it was 50%; in that of `CC(=O)N1N=C(c2ccccc2)OC1C(=O)NCCN(C(C)C)C(C)C` (stereo not drawn), 30.3%.

On to `Clc1ccc2c(c1)C=C(CNC1CCc3ncnn3C1)CO2` (stereo not drawn), for which the INHIBITION was found to be 51.8%.

In the case of `CC(C)N1CCC(Cc2cc(-c3cccc(C(=O)O)c3)ncn2)CC1`, the INHIBITION is on record as 23.4%. The result for `c1cncc(CN2CCc3ncnc(NCCc4c[nH]cn4)c3CC2)c1` reads 38.3%; that for `O=C(CCN1CCNCC1)N1CCC2(CC1)c1ccccc1CC2O` (stereo not drawn), 31.6%.

As to `O=C(NCCc1ccccc1)N1CCCCC1C1OCCO1` (stereo not drawn), the INHIBITION is listed as 25.7%. The result for `CC(C(=O)NCc1ccc(N2CCCCC2)nc1)n1cncn1` (stereo not drawn) reads 7.12%. The result for `COc1cccc(-c2cccc(N3CCC(N[C@@H]4CCOC4)CC3)c2)c1` reads 53.7%. For `CC(=O)N1CC2(CCN(Cc3ccc(Cl)cc3)CC2)Cc2ccccc21`, the INHIBITION is on record as 61.5%.

With `COCCN(Cc1cccs1)C(=O)c1ccc(=O)n(C)c1`, the INHIBITION is recorded as -7.66%. On to `c1cc(C2CCCN2CC2CCCCC2)n[nH]1` (stereo not drawn), for which the INHIBITION was -12.3%.

Consider `CC(=O)N1CCC2(CC1)CN(C)CC[C@H]2C(F)(F)F`, for which the INHIBITION amounted to -22.1%. In the case of `CN(C)Cc1noc2c1CN(Cc1ccc[nH]1)CC2` it was 73.2%; in that of `Cc1c(C(=O)NCCCS(C)(=O)=O)cccc1-c1ccccn1`, -12.1%. The result for `CCCNC(=O)c1nn(CC)cc1NC(=O)C(C)n1ncc(Cl)c1C` (stereo not drawn) reads 8.49%. The result for `CN(Cc1ccncc1)C1COC2(CCN(Cc3ccsc3)CC2)C1` (stereo not drawn) reads 49.7%; that for `Cc1nc(Nc2nnc(C)s2)cc(C2CCCN2C2CCCC2)n1` (stereo not drawn), 28%.

In the case of `CCc1cc(C(=O)N[C@@H]2CC[C@@H](N3CCOCC3)[C@@H]2O)no1`, the INHIBITION stood at 10.9%.

As to `COc1cccc(-c2cc(C3=NC(=CN4CCN(C)CC4)NO3)[nH]n2)c1`, the INHIBITION stood at 33.1%. The result for `CN1C(=O)CC[C@@H]2N(C(=O)CCc3cccnc3)CCCC[C@@]21C` reads 44.3%; that for `Cc1ncncc1C(=O)N1C[C@@H]2CC[C@H]1CN(C(=O)c1ccncc1)C2`, -19.2%; that for `CN1CC(=O)N(C2CCNCC2)Cc2c(NCC(C)(C)C)ncnc21`, 47.4%. In the case of `Cc1cccc(CN2CCC3(CCN(c4ccccn4)C3)C2=O)c1` (stereo not drawn) it was 20.7%; in that of `CC(=O)N1CCC(Oc2ccc(C#N)cn2)CC1`, -43.5%; in that of `Cc1ccc(-c2nc(CSCCC(=O)NC(N)=O)co2)c(C)c1`, 87.4%. The result for `O=C1N(Cc2cccc(F)c2F)CCCC1(O)CNC1CCCC1` (stereo not drawn) reads 11.5%; that for `CN1CCN(c2nc(-c3cnn(C)c3)cs2)CC1`, -1.45%. Turning to `COc1ncccc1CNC(=O)c1cnccn1`, the INHIBITION is -12%. The result for `Cc1ccnc(N2CCC(OCCN3CCCCC3)C2)n1` (stereo not drawn) reads 48.9%; that for `CC(C)N(CC(N)=O)Cc1csc(C(C)(C)C)n1`, -7.31%; that for `Fc1cccc(Cl)c1CNCCCOc1ccccn1`, 2.61%.
